# Compound activity as filed in PubChem BioAssay.
# This is a sample that favours compounds with a hit; in the whole collection about 4% have one here.
# esBAF inh: SWI/SNF esBAF complex inhibition | mouse ES cells, Bmi1-luciferase knock-in reporter, 24 h; 100% = twice the neutral-well signal | reporter increase, % at 12.5 µM | actives 2% (n = 350,000) | AID 602393; in the data active = activation above about 40%; inconclusive = no clear call, values can overlap the other calls;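 also: 0% = median of the plate's neutral control wells and 100% = double that signal; a rise in the Bmi1 reporter signal indicates esBAF inhibition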
# LMP1 NFkB inh: inhibitors of Epstein-Barr LMP1-induced NF-kappaB reporter. actives 0.69% (n = 350,000). LMP1-induced NF-kappaB luciferase reporter cells, luminescence. AID 504558. inhibition, % at 12.5 µM; in the data active = inhibition above about 41%; inconclusive = no clear call, values can overlap the other calls;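 also: 0% = neutral control wells and 100% = reference inhibitor control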
# TRPM1 prom inh: inhibitors of MITF-driven TRPM1 promoter in melanoma cells | AID 488899 | SK-MEL-5 TRPM1 promoter luciferase, 24 h | actives 0.83% (n = 330,000) | inhibition, % at 12.5 µM;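 active = mean inhibition across replicates of 60% or more, whatever share of single replicates reaches that level; inconclusive = some that reach 60%, reason not given; inactive = mean inhibition across replicates below 60%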
# Wnt act: Wnt/beta-catenin pathway activation; activation, % at 9.35 µM; actives 1.2% (n = 300,000); Wnt/beta-catenin reporter cell assay, activator, plate reader; in the data active = activation above about 30%, passing the limit was not always enough; inconclusive = no clear call, values can overlap the other calls;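 also: 0% = neutral control wells and 100% = positive control wells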
# Statin myotox sup: suppression of simvastatin myotoxicity | C2C12 myotubes + simvastatin, ATP luminescence, 48 h; scaled: DMSO 0, geranylgeraniol control 100 | rescue of ATP level, % at 7.49 µM | actives 0.78% (n = 330,000);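 active = mean ATP rescue above about 67%, or every replicate alone reaching that limit, limit read from the data, passing the limit was not always enough; inconclusive = no clear call, values can overlap the other calls; inactive = mean under the limit and some replicate under it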;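 also: myotubes were challenged with 10 µM simvastatin during compound exposure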
# MITF act: MITF TRPM1 promoter activation in melanoma cells; SK-MEL-5 TRPM1-promoter luciferase, 24 h; % of positive control, neutral wells = 0; actives 0.75% (n = 300,000); activation, % at 12.5 µM;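 active = mean activation of at least 80% with every replicate also reaching 80%; inconclusive = mean reaches 80% but some replicate falls short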;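 also: 0% = neutral control wells and 100% = parthenolide positive control wells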
# Starred values were filed as active, the others as inactive; u = inconclusive; x = not tested or not shown.
SMILES,esBAF inh,LMP1 NFkB inh,TRPM1 prom inh,Wnt act,Statin myotox sup,MITF act
COc1ccc(C(=O)Nc2ccccc2C(=O)NCc2ccco2)cc1OC,16.9,4.6,-5.7,48.2*,13.6,x
NS(=O)(=O)c1ccc(CCNC(=O)NC2(C(F)(F)F)Oc3ccccc3O2)cc1,x,2.1,-1.7,-12.9,x,0.5
COc1ccc(S(=O)(=O)N(C)C[C@H]2OCCCC[C@@H](C)Oc3ccc(NC(=O)Nc4ccc(C(F)(F)F)cc4)cc3C(=O)N([C@@H](C)CO)C[C@@H]2C)cc1,0.3,x,x,x,-66.3,x
COc1ccccc1NC(=O)C(=O)N/N=C(\C)CC(=O)Nc1ccccc1C(F)(F)F,5.1,47.0*,-15.2,-2.2,2.7,13.1
O=C(NCC(O)COc1ccc([N+](=O)[O-])cc1)c1ccccc1 (configuration not stated),4.4,-1.9,-4.5,-1.3,19.8,6.2
CCOC(=O)c1c(S(=O)(=O)NCC(=O)Nc2cc(C)ccc2OC)c(C)n(C)c1C,1.4,-9.5,1.6,-2.6,-2.1,-2.2
COc1ccc(-c2ccccc2NC(=O)C2CCCN(Cc3ccc(C)o3)C2)cc1 (configuration not stated),-3.8,-14.4,8.8,-0.8,-0.8,-7.2
COc1ccc(NC(=S)Nc2ccc(N)c([N+](=O)[O-])c2)cc1,47.4*,-9.6,-15.8,45.0*,-17.1,19.3
CCCNC(=O)N(C)C[C@@H]1Oc2cc(-c3ccccc3F)ccc2S(=O)(=O)N([C@H](C)CO)C[C@H]1C,0.9,x,x,x,-8.1,x
C[C@@H]1CN([C@@H](C)CO)C(=O)Cc2cc(NC(=O)Cc3cn(C)c4ccccc34)ccc2O[C@H]1CN(C)S(=O)(=O)c1ccc(F)cc1,0.7,x,x,x,13.4,x
COc1ccc(-n2nc(C(=O)NCC(=O)N3CCN(c4ccc(F)cc4)CC3)c3ccccc3c2=O)c(OC)c1,30.0,-12.4,-5.9,3.0,16.8,10.4
COc1ccc(/C=N/NC(=O)c2[nH]c3ccc(Br)cc3c2-c2ccccc2)cc1,x,13.4,68.3*,-19.4,x,-64.9
Cc1ccc(S(=O)(=O)c2c(COC(=O)c3ccccc3Cl)c(-c3ccccc3)nn2C)cc1,-16.9,-0.7,8.4,2.0,116.2*,-10.6
CC(=O)NC1(C(F)(F)F)NC(=O)N(CCc2ccccc2)C1=O (configuration not stated),-2.2,-5.3,10.9,2.0,-18.2,-7.9
Nc1nc(-c2nc3ccccc3[nH]2)cs1,31.9,-9.4,-33.4,56.1*,-5.2,x
COc1ccc(N=Nc2ccc3ccccc3c2)c(O)c1,-38.1,-39.3,-13.2,6.5,-0.1,x
O=C(Nc1cccc(Cl)c1)N[C@@H]1CC[C@H](CCNC(=O)C2CCCCC2)O[C@H]1CO,-5.2,x,x,x,4.1,x
COC(=O)c1ccc(Cn2cnc3c(cnn3-c3ccc(F)cc3)c2=O)o1,-5.9,0.8,12.1,x,-9.6,-10.2
C=CCN(CC=C)CC(=O)Nc1cccc(Oc2cnccn2)c1,-1.5,-0.2,-5.1,1.2,-3.1,2.4
S=C1NC(c2ccccc2)=NCN1c1ccccc1,57.7*,-23.9,-34.8,41.6*,6.9,x
OC(c1ccc(F)cc1)c1nc(-c2cnc3ccccc3c2)cs1 (configuration not stated),48.3*,x,x,23.2,8.4,x
CN(C)C(=O)c1cccc(-c2ccc3c(c2)[C@@H]2[C@@H](CCN2C(=O)c2ccncc2)[C@H](CO)N3C)c1,0.8,x,x,x,-2.9,x
C[C@@H]1CN([C@H](C)CO)C(=O)Cc2cc(NS(=O)(=O)c3cccs3)ccc2O[C@H]1CN(C)C(=O)NC1CCCCC1,-2.6,x,x,x,-22.4,x
O=C(Nc1ccccc1F)N1CCc2ccccc2C1,65.0*,-27.1,-55.8,1.3,0.8,56.8
CC(C)(C)c1ccc(/C=N/NC(=O)C2CCCC2)cc1,55.5*,-41.9,-33.9,3.1,-34.8,32.3
SMILES,esBAF inh,LMP1 NFkB inh,TRPM1 prom inh,Wnt act,Statin myotox sup,MITF act
O=c1[nH]nc(Cc2ccc(-c3ccc(Cl)cc3)o2)c2ccccc12,16.6,6.9,4.5,4.9,-33.5,-4.8
Nc1ccc(Cc2nc3c(ccc4ccccc43)[nH]2)cc1,87.1*,-37.9,-37.6,12.7,12.2,42.9
CC1=CC(C)(C)N2C(=O)C(=Nc3ccc(O)cc3)c3cccc1c32,x,-3.5,77.6*,u,x,-76.3
O=C(Nc1ccccc1)Nc1ccc(NC(=O)c2ccccc2O)cc1,15.6,-5.1,0.1,2.1,-34.8,7.0
O=C(CCC1CCCC1)Nc1ccc(Br)cn1,54.9*,-27.0,-89.1,x,0.0,u
Cc1ccc(S(=O)(=O)N2CC=C(C(=O)NCc3ccccc3)CC2)cc1,5.5,-0.9,-9.6,-0.8,-1.6,9.5
CCOC(=O)C(CC(=O)c1ccccc1)CC(=O)c1ccccc1,56.9*,-14.4,-88.0,6.0,-2.2,86.8*
